Bioassay records as filed in PubChem.
USP7 inh: blocks human USP7 ubiquitin-rhodamine cleavage; Q93009; purified USP7, Ub-rhodamine cleavage fluorescence; inhibition, % at 20 µM; 47,000 tested, 0.3% active
Target sequence (Q93009 whole entry, looked up): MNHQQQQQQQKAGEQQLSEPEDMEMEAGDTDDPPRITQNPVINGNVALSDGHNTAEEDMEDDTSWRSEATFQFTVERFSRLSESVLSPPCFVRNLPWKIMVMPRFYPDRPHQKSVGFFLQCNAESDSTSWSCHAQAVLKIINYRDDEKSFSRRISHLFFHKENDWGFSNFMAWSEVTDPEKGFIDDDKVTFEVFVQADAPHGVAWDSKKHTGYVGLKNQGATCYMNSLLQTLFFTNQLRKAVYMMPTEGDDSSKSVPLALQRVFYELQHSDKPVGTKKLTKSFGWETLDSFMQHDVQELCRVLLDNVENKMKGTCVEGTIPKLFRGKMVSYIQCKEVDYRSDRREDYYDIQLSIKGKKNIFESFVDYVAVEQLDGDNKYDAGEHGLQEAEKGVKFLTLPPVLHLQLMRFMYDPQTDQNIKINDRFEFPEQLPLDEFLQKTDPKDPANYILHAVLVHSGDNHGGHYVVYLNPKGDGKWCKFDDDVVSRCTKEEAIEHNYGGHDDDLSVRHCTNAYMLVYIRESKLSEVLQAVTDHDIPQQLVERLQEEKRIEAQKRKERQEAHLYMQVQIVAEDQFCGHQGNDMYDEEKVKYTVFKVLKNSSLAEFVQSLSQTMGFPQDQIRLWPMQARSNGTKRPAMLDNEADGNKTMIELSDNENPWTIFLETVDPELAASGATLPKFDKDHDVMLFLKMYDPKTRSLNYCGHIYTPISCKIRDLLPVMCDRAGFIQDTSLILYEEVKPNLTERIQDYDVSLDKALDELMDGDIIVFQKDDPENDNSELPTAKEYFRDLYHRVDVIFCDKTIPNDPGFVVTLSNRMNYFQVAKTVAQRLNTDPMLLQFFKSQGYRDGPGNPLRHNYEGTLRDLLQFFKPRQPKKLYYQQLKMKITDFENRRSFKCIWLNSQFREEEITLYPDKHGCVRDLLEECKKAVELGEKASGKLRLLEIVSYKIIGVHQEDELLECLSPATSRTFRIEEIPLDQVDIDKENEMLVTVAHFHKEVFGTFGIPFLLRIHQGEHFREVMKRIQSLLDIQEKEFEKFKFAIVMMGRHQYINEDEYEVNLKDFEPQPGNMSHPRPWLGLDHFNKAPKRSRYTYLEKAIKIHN
UCHL1 block: inhibitors of human UCHL1 deubiquitinase. P09936. purified UCHL1, Ub-rhodamine cleavage fluorescence. inhibition, % at 20 µM. 47,000 tested, 0.2% active. AID 1645859
USP8 block: human USP8 deubiquitinase inhibition | P40818 | purified USP8, Ub-rhodamine cleavage fluorescence, 30 min | inhibition, % at 20 µM | 47,000 tested, 4.2% active | AID 1645853
USP10 block: human USP10 deubiquitinase inhibition; Q14694; purified USP10, Ub-rhodamine fluorescence, 60 min; inhibition, % at 20 µM; 47,000 tested, 1.1% active
* marks the source's active call; other numbers are inactive results. Rows were chosen to be rich in hits. Some 4.6% of all compounds tested hit in one or more screens of this group. No stated cut-off is given here; in the data, active means inhibition above about 30%; inactive means the rest.

Screening CN(c1ccc(Oc2ccc(C(F)(F)F)cn2)cc1)S(=O)(=O)c1ccccc1 returned USP7 inh 14.6, UCHL1 block 9.9, USP8 block 72.9* and USP10 block 1.9.
Screening COc1cc(NC(=O)Cn2cc(C(=O)c3ccccc3)c(=O)c3cc(Cl)ccc32)cc(OC)c1 returned USP7 inh 51.5*, UCHL1 block 10.5, USP8 block 97.0* and USP10 block 61.9*.
Screening CC(C)(C)OC(=O)N1CCN(C(=O)c2cc3c(s2)CN(C2CC2)C3)CC1 returned USP7 inh -34.3, UCHL1 block 2.0, USP8 block 0.6 and USP10 block 0.0.
CN1c2ccc(Cl)cc2-c2nc(SCC(=O)Nc3ccc(F)cc3)ncc2S1(=O)=O was read as USP7 inh 2.7, UCHL1 block -2.5, USP8 block 50.3* and USP10 block 10.9.
`COc1ccc(OCC(=O)NCc2ccc(-c3nc(C)ncc3-c3cc(C)no3)cc2)cc1` gave USP7 inh -6.9, UCHL1 block -4.1, USP8 block -12.6 and USP10 block -1.2.
For Cn1nccc1-c1cccc(-c2noc(-c3cccc(NC(=O)c4ccco4)c3)n2)c1 the results were USP7 inh -9.9, UCHL1 block -0.3, USP8 block -22.0 and USP10 block -6.1.
For Cc1ccc(-c2c(NC(=O)c3ccco3)n(C)c3ccccc3c2=O)cc1 the results were USP7 inh 5.2, UCHL1 block 4.0, USP8 block 16.9 and USP10 block 1.0.
COc1cccc(CNC(=O)CSc2nc(-c3ccco3)nc3cc(=O)[nH]n23)c1 was read as USP7 inh 1.8, UCHL1 block -4.6, USP8 block -17.6 and USP10 block 2.2.
For COc1cc2c(=O)n(CCC(=O)NC3CCCC3)c(=O)n(CC(=O)Nc3cccc(Cl)c3)c2cc1OC the results were USP7 inh -6.9, UCHL1 block 7.2, USP8 block -28.8 and USP10 block 30.5*.
`Cc1ccc(C)c(NC(=O)Cn2ccc3ccn(C)c3c2=O)c1` gave USP7 inh -0.6, UCHL1 block -1.7, USP8 block 5.1 and USP10 block 0.2.
O=C(NCC(c1ccccc1)N1CCCC1)c1cc(-c2ccc3c(c2)OCCO3)on1 (configuration not stated) was read as USP7 inh -4.5, UCHL1 block -1.4, USP8 block 3.7 and USP10 block -5.1.
For CSc1cccc(NC(=O)C2C3C=CC4(O3)C2C(=O)N(CCc2ccccc2)C4C(=O)NC2CCCCC2)c1 (configuration not stated) the results were USP7 inh -6.2, UCHL1 block -1.5, USP8 block 56.8* and USP10 block 39.4*.
`COc1ccccc1CNC(=O)CCCCn1c(=O)c2ccccc2n(Cc2cc(=O)n3c(C)cccc3n2)c1=O` gave USP7 inh -3.3, UCHL1 block 7.2, USP8 block 44.9* and USP10 block -0.1.
`O=C1Cc2cc(S(=O)(=O)N3CCC([C@@H]4NC(=O)N[C@H]5OCCC[C@H]54)CC3)ccc2N1` gave USP7 inh -4.4, UCHL1 block 2.4, USP8 block 42.9* and USP10 block -4.3.
`O=C(Nc1ccc(S(=O)(=O)Nc2cc(Cl)cc(Cl)c2)cc1)c1c(F)cccc1Cl` gave USP7 inh 11.7, UCHL1 block 4.4, USP8 block -11.0 and USP10 block 34.3*.
N#Cc1c(-c2ccc(Cl)cc2)ccn2nc(-c3ccco3)nc12 was read as USP7 inh -81.7, UCHL1 block 1.5, USP8 block 48.3* and USP10 block -8.7.
Screening Cn1c(C(=O)N2CCc3ccccc3C2)cc2sccc21 returned USP7 inh -27.4, UCHL1 block -0.4, USP8 block -29.8 and USP10 block -1.5.
O=C(NCc1ccccc1)Nc1cccc2ccccc12 was read as USP7 inh -10.9, UCHL1 block 2.2, USP8 block 94.7* and USP10 block 10.2.
COc1ccc(C(=O)COC(=O)c2ccccc2NS(=O)(=O)c2ccc(O)c([N+](=O)[O-])c2)cc1 was read as USP7 inh 24.3, UCHL1 block 5.4, USP8 block 61.8* and USP10 block 62.8*.
`CSc1nc2ncn(CC(=O)Nc3ccc(Br)cc3)c(=O)c2s1` gave USP7 inh 15.9, UCHL1 block -3.2, USP8 block 82.1* and USP10 block 6.3.
For Cc1ccc(Cn2nnc3c(=O)n(Cc4nc(-c5ccc(C)cc5)no4)cnc32)cc1 the results were USP7 inh 6.6, UCHL1 block -0.4, USP8 block -0.9 and USP10 block 4.0.
`COc1ccc(-c2cc3nc([C@H](C)NC(=O)Cc4ccccc4C)nn3cn2)cc1` gave USP7 inh 32.2*, UCHL1 block 3.6, USP8 block 94.4* and USP10 block 36.4*.
Screening O=C(Cn1cnc(-c2ccccc2)cc1=O)Nc1ccc(Oc2ccccc2)cc1 returned USP7 inh 16.2, UCHL1 block 2.5, USP8 block 45.9* and USP10 block 20.3.
Cc1cnc(C2(C)CCN(C(=O)CCc3c(C)noc3C)CC2)s1 was read as USP7 inh -0.3, UCHL1 block -1.8, USP8 block 0.8 and USP10 block 0.7.
`Cc1cccc(N2CCN(C(=O)c3cnc(NCc4ccccc4F)nc3C)CC2)c1C` gave USP7 inh 7.0, UCHL1 block 6.3, USP8 block 1.1 and USP10 block 8.3.
`COc1ccc(CN2C(=O)c3cccnc3C2Nc2ccccc2)cc1` (configuration not stated) gave USP7 inh 4.3, UCHL1 block 4.7, USP8 block -54.1 and USP10 block -5.7.
For CC1(C)Oc2ccc(C(=O)N3CCC([C@@H]4NC(=O)N[C@H]5OCCC[C@H]54)CC3)cc2NC1=O the results were USP7 inh 12.9, UCHL1 block 4.9, USP8 block 0.7 and USP10 block 3.0.
Screening O=C(Cn1cc(C(=O)C(F)(F)F)c2cc(Br)ccc21)N1CCc2ccccc21 returned USP7 inh 4.9, UCHL1 block -2.3, USP8 block 2.2 and USP10 block 36.3*.
For CC(OC(=O)c1ccc(NS(=O)(=O)c2ccc3c(c2)OCCO3)cc1)C(=O)Nc1cccc2ccccc12 (configuration not stated) the results were USP7 inh 5.6, UCHL1 block -1.6, USP8 block 2.2 and USP10 block 8.2.
For O=c1[nH]cccc1NS(=O)(=O)c1ccc(F)cc1 the results were USP7 inh -54.3, UCHL1 block 26.0, USP8 block 92.8* and USP10 block -1.1.
For Cc1onc(-c2c(F)cccc2Cl)c1C(=O)N1CCCC1c1cccs1 (configuration not stated) the results were USP7 inh 0.2, UCHL1 block 3.2, USP8 block 15.1 and USP10 block -0.6.
O=C1CCCC[C@@H]2[C@H](CCN2Cc2ccc3ncccc3c2)N1Cc1ccccc1F was read as USP7 inh -5.8, UCHL1 block -10.4, USP8 block 47.2* and USP10 block -1.7.
